Assay outcomes: PubChem BioAssay, National Center for Advancing Translational Sciences (NCATS)
Most compounds without a hit are left out; they make up all but 9.9% or so of the library.
Tau fibril ThT: qHTS for Inhibitors of Tau Fibril Formation, Thioflavin T Binding | recombinant tau K18 P301L, heparin-induced fibrillization, ThT fluorescence | Potency, µM (titrated, usually from 57.4 µM), usual class: inhibitors | hit rate 2.1% among 270,000; note: nearly all actives have a fitted effect of over 55% in size
Target sequence (P10636 561-689 P618L limits assumed): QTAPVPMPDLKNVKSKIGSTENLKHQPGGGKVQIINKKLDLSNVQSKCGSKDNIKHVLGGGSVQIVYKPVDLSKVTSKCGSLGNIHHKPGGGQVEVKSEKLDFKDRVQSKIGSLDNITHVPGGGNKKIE
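Heparin-induced (20 uM) aggregation of recombinant human K18 P301L tau, 15 uM unlabeled with 0.24 uM labeled, pH 7 acetate buffer, 6 hr at 37 C with compound. Fibrils quantified by 30 uM ThT fluorescence after 1 hr ambient incubation.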
Tau fibril FP: qHTS for Inhibitors of Tau Fibril Formation, Fluorescence Polarization | K18 P301L tau heparin fibrillization, Alexa594 FP, 6 h | hit rate 0.39% among 280,000 | AID 1468, 2008 | Potency, µM (titrated, usually from 57.7 µM), actives largely listed as inhibitors; note: nearly all actives have a fitted effect of over 55% in size
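Heparin (20 uM) drove fibril formation of recombinant tau K18 P301L, 15 uM unlabeled with 0.24 uM Alexa 594 label, for 6 hr at 37 C in 100 mM sodium acetate pH 7. Fluorescence polarization (555/632 nm) read 1 hr after 30 uM ThT.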
JMJD2E inh: qHTS Assay for Inhibitors of Human Jumonji Domain Containing 2E (JMJD2E). hit rate 1.6% among 230,000. JMJD2E catalytic domain, FDH-coupled NADH fluorescence (FDH is formaldehyde dehydrogenase). AID 2147, 2009. Potency, µM (series often up to 57.1 µM), most hits filed as inhibitors. Lysine-specific demethylase 4E (Homo sapiens), B2RXH2; active = well fitted inhibition curve with a large enough effect, not every such curve was filed as active; inconclusive = small, poorly fitted or top-dose-only effect, or another doubt; inactive = no such curve, though single readings can be large or run the other way; note: nearly all actives have a fitted effect of over 50% in size
Tau fluor counter: Counterscreen qHTS for Inhibitors of Tau Fibril Formation, Fluorescence Polarization | AID 1463, 2008 | hit rate 0.93% among 280,000 | Potency, µM (highest dose often 57.7 µM) | tau K18 P301L Alexa594 fluorescence, heparin fibrillization; note: nearly all actives have a fitted effect of over 55% in size
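Human tau K18 P301L (15 uM unlabeled, 0.24 uM Alexa 594-labeled) in 100 mM sodium acetate pH 7 with 20 uM heparin, 6 hr at 37 C. ThT 30 uM added, 1 hr ambient; Alexa 594 FP and total fluorescence read at 555/632 nm.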
ALDH1A1 block: qHTS Assay for Inhibitors of Aldehyde Dehydrogenase 1 (ALDH1A1). Purified ALDH1A1, NADH fluorescence, propionaldehyde substrate. hit rate 7.3% among 220,000. Potency, µM (doses to about 75.3 µM), actives largely listed as inhibitors. Aldehyde dehydrogenase 1A1 (Homo sapiens), P00352; active = well fitted inhibition curve with a large enough effect, not every such curve was filed as active; inconclusive = small, poorly fitted or top-dose-only effect, or another doubt; inactive = no such curve, though single readings can be large or run the other way
HPGD inh: qHTS Assay for Inhibitors of HPGD (15-Hydroxyprostaglandin Dehydrogenase). purified HPGD, NADH fluorescence kinetic, PGE2 substrate. hit rate 4.3% among 150,000. Potency, µM, hits mostly inhibitors. 15-hydroxyprostaglandin dehydrogenase [NAD(+)] (Homo sapiens), P15428; active = well fitted inhibition curve with a large enough effect, not every such curve was filed as active; inconclusive = small, poorly fitted or top-dose-only effect, or another doubt; inactive = no such curve, though single readings can be large or run the other way
Target sequence (P15428 whole entry, looked up): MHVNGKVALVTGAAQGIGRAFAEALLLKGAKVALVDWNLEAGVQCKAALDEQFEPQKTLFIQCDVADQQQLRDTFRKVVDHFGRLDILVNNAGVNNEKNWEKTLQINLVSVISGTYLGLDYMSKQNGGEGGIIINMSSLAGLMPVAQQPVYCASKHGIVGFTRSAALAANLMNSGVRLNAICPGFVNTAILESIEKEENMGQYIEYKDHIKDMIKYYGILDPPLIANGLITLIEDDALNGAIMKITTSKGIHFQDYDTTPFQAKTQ
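20 nM HPGD preincubated 15 min at room temperature with compound in 50 mM Tris-HCl pH 8, 0.01% Tween 20. Started with 1 mM NAD+ and 30 uM prostaglandin E2; NADH fluorescence (360/450 nm) read 5 times over 30-s intervals, last minus first.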
Numbers stand for hits; - = inactive; ? = inconclusive; . = no result shown; [ ] = dose if it differs, or a comment. Unless noted, calls come from the whole dose curve; as a rule, active = well fitted curve in the direction sought with a large enough effect; inconclusive = small, poorly fitted or top-dose-only effect, or another doubt; inactive = no such curve, though single readings can be large; an effect the other way counts as inactive or inconclusive.

SMILES	Tau fibril ThT	Tau fibril FP	JMJD2E inh	Tau fluor counter	ALDH1A1 block	HPGD inh
COc1ccc2nc(NS(=O)(=O)c3ccc(NC(C)=O)cc3)sc2c1	-	-	-	-	-	28.2µM
Cc1ccc(C2=[N+]([O-])C3(CCCCC/C3=N\O)N(O)C2(C)C)o1 (stereo unspecified)	-	-	-	-	28µM	-
Cc1sc2nc(SCC(=O)O)[nH]c(=O)c2c1C	-	?	?	-	-	.
CC1Sc2ccc(C(=O)O)cc2NC1=O (stereo unspecified)	-	-	-	-	-	-
Cc1cc(C)cc(NC(=O)N2CCN(C)c3ncccc32)c1	-	-	.	-	.	.
Cc1ccccc1NS(=O)(=O)c1cccc(-c2nnc(-c3ccccc3)o2)c1	-	-	-	-	-	?
COc1ccc(-c2csc(C3=C(O)CN(CCCN4CCCC4=O)C3=N)n2)cc1OC	?	-	-	-	?	.
O=C(OCC(=O)N1CCN(C(=O)c2ccco2)CC1)c1cc(-c2ccco2)nc2ccccc12	?	-	?	-	?	?
CCOCCCN1C(=O)CN(C2CCCCCC2)C(=O)C1c1ccc(OCC)c(OC)c1 (stereo unspecified)	-	-	.	-	.	.
Nc1nccc(Nc2ccc(S(N)(=O)=O)cc2)n1	.	.	.	.	-[13.5 µM]	-
CCOC(=O)c1ccc(NC(=O)CN2C(=O)CCC2=O)cc1	-	-	-	-	-	-
CN1CCC2(CC1)N=C(c1ccc(F)cc1)C(=S)N2C(=O)c1ccc(C(C)(C)C)cc1	?	-	?	-	17.8µM	.
CCC(c1nnnn1CCc1ccccc1)N(Cc1ccco1)Cc1cc2c(C)ccc(C)c2[nH]c1=O (stereo unspecified)	?	-	?	-	22µM	-
COc1ccccc1-c1ccc(Nc2ccc(C(=O)N3CCOCC3)cc2)nn1	?	-	-	-	?	7.94µM
NS(=O)(=O)c1cccc(NC(=S)NC(=O)C23CC4CC(CC(C4)C2)C3)c1	-	-	-	-	28.2µM	-
Nc1ccc(Nc2ccccc2)c(Cl)c1	-	-	-	-	14µM	-
Cc1ccc(CNC(=O)CCS(=O)(=O)c2cc(Br)cc3c2N(C(=O)C2CC2)CC3)o1	-	-	-	-	10µM	?
Cc1cccc(-n2c(C)cc(/C=C3\NC(=O)NC3=O)c2C)c1	-	-	?	-	.	.
Cc1cc(C)cc(NC(=O)c2cccc(C(=O)Nc3cc(C)cc(C)c3)c2)c1	-	-	.	-	.	.
COc1ccc(-c2cc(=O)n(-c3nc4ccccc4[nH]3)[nH]2)cc1	31.6µM	-	?	?	-	-
COc1ccc(OC)c(/C=N/NC(=O)c2cc[n+](CC(=O)c3ccccc3)cc2)c1	11.2µM	-	-	?	-	-
O=C1C(Nc2ccccc2)=C(N2CCCCC2)C(=O)c2ccccc21	17.8µM	?	-	-	20µM	-
O=C(N/N=C/c1ccc([N+](=O)[O-])cc1)c1ccc2nc[nH]c2c1	?	-	-	-	6.31µM	-
Cc1ccc(C)c(N2CCN(C(=S)Nc3ccc4nc(N5CCN(C)CC5)cc(C)c4c3)CC2)c1	?	-	?	?	-	.
O=c1nc2cccc3c2=c(/c1=C(\O)c1ccccc1)c1ccccc1c3=O	?	?	-	?	0.63µM	.
SMILES	Tau fibril ThT	Tau fibril FP	JMJD2E inh	Tau fluor counter	ALDH1A1 block	HPGD inh
CCN1CCN(C(c2ccc(F)cc2)c2sc3nc(-c4ccco4)nn3c2O)CC1 (stereo unspecified)	-	-	.	-	.	.
CCOC(=O)NC(N(O)c1cccc(Cl)c1)C(Cl)(Cl)Cl (stereo unspecified)	?	?	-	-	8.91µM	.
CCOc1cc(/C=C2\SC(=S)N(NC(=O)c3cccnc3)C2=O)ccc1O	?	-	-	-	?	.
CCn1nnnc1SCC(=O)NCc1ccc2c(c1)OCO2	-	-	-	-	-	-
Cc1nn(-c2ccccc2)c(C)c1/C=C1\C(=O)N(C)C(=S)N1C	-	-	-	-	-	.
CC(C)(C)NS(=O)(=O)c1ccc(CCC(=O)NCc2ccc3c(c2)OCO3)cc1	-	-	-	-	-	-
CCc1nc(N2CCN(C(=O)c3ccco3)CC2)c2oc3ccccc3c2n1	?	-	-	-	-	-
C/C=C/c1ccc(OCCCNC)c(OC)c1	-	?	?	-	28.2µM	-
O=C(O)CCc1cc(I)c(Oc2ccc(O)c(I)c2)c(I)c1	-	-	-	-	.	.
O=C(CSc1nnc(-c2ccco2)o1)c1ccc[nH]1	?	-	-	-	?	.
O=S(=O)(N/N=C1/CC(c2ccccc2)Oc2ccccc21)c1ccc(Br)cc1 (stereo unspecified)	-	-	-	?	22µM	-
CN1/C(=C\C(=O)c2ccccc2Cl)c2ccccc2CC1(C)C	-	-	-	-	-	18µM
CCOC(=O)c1c(N)sc(C(O)(C(F)(F)F)C(F)(F)F)c1-c1ccc(Cl)cc1	?	-	-	25µM[quencher]	-	-
CCOC(=O)C1=C(c2ccccc2)NC(SC)=C(C#N)C1c1ccco1 (stereo unspecified)	-	-	-	-	?	-
Nc1nnc(SCCCC(=O)c2ccc(Br)cc2)s1	-	-	-	-	-	3.5µM
O=C1C(=O)N(CCN2CCOCC2)C(c2ccccn2)/C1=C(/O)c1ccc(F)cc1 (stereo unspecified)	?	-	?	-	25.1µM	-
CN(C)c1ccc(N/C=C/C(=O)C(C)(C)C)cc1	15.8µM	?	7.08µM	?	?	-
Cc1ccccc1Nc1nc(CSc2nnnn2-c2ccccc2)cs1	?	-	-	?	7.9µM	?
O=C(Nc1ccc(Br)cc1F)N1CC=C(c2c[nH]c3ccccc23)CC1	8.9µM	-	.	8.9µM[quencher]	.	.
O=C(CCc1c[nH]c2ccccc12)NCC(=O)Nc1ccc(F)c(F)c1F	-	-	-	-	-	.
Cc1noc(NS(=O)(=O)c2ccc(NC(=O)COc3ccc(Cl)cc3Cl)cc2)c1C	?	-	-	-	-	16µM
Cn1nc(C(=O)OCC(=O)Nc2sccc2C(N)=O)c2ccccc2c1=O	-	-	-	-	-	.
CC(Nc1cc(N2CCN(C(=O)C(C)(C)C)CC2)ccc1[N+](=O)[O-])c1ccccc1 (stereo unspecified)	?	-	?	-	?	-
Cc1ccc(N(CC(=O)NC(C)(C)C)C(=O)CNC(=O)c2cccs2)c(C)c1	-	-	-	-	-	.
CCCC(=O)N1CCN(c2ccc(NC(=O)c3sc4ccccc4c3Cl)cc2)CC1	2.2µM	?	-	-	-	-
CC1CCCCN1S(=O)(=O)c1ccc(N(C(=O)c2cnccn2)C(C(=O)NC2CCCC2)c2cccs2)cc1 (stereo unspecified)	-	-	-	-	3.98µM	-
Nc1ccccc1C(=O)NNc1c2ccccc2nc2ccccc12	5.62µM	-	-	12.6µM[quencher]	.	.
